According to PubChem BioAssay AID1347069 (National Center for Advancing Translational Sciences (NCATS), 2019):
Among all 44,000 compounds or so, fewer than 10 were called active. Calls come from the whole dose curve; as a rule, active = well fitted inhibition curve with a large enough effect; inconclusive = small, poorly fitted or top-dose-only effect; inactive = flat fitted curve, though single readings scatter. Only a sample is shown. Entries that show only a call come without a potency.

Target: Tumor susceptibility gene 101 protein (Homo sapiens) (UniProt Q99816)
Test: qHTS Validation Assay for Inhibitors of HIV-1 Budding by Blocking the Interaction of PTAP/TSG101: Sytravon Library Screen
Conditions: Fluorescence polarization, FITC-PTAP peptide/Tsg101, 20 min; series mostly up to 115 µM
Source text: Stages of the HIV-1 replication cycle, specifically virus assembly and release, provide underexploited targets for the development of novel antiviral inhibitors. The late stages of HIV-1 replication are mediated by the Gag precursor protein, Pr55Gag. Expression of Pr55Gag is both necessary and sufficient for the production of virus-like particles from Gag-expressing cells. The Gag protein hijacks key host proteins involved in endocytic machinery of the host cell to promote endosomal processing and viral budding. The budding process requires a direct interaction between a […] (PTAP) motif in the p6 domain of Gag and the cellular endosomal sorting protein known as Tsg101. In this way, the Gag PTAP motif promotes the host cells to recruit viral particles to the plasma membrane where the new viral particles are released, effectively turning the host cells into viral factories. A fluorescence polarization assay has been developed to quantitatively measure the PTAP-Tsg101 interaction which can be used to screen for inhibitors of this interaction. This assay was run against the NCGC Sytravon Library collection. NIH Molecular Libraries Probe Production Network [MLPCN] NIH Chemical Genomics Center [NCGC] Grant: R03 MH087464-01A1 PI Name: Dr. Eric Freed, NCI
Two uL of the Tsg101 binding domain in buffer (10 mM HEPES pH 7.5; 0.15 M NaCl, 0.01% Tween 20; 3 mM EDTA;0.1 mM TCEP) was dispensed into Greiner black MB 1536-well plates (final concentration 10 uM). Then, 23 nL of compounds or DMSO were delivered to each well using a pin tool. Finally, 2 uL of a FITC-labeled peptide containing the PTAP motif (1) in the same buffer was dispensed (50 nM final concentration) and the binding was allowed to proceed for 20 min. at r.t. Fluorescent polarization was determined using FITC excitation and polarized emission filters on a Perkin Elmer Envision. Assay cut-off (positive/negative criteria): Actives defined by CRC class, <25 µM; Efficacy <60% inhibition. The total fluorescent intensity from S and P channels will be used to flag fluorescent compounds.
Potency is the fitted concentration of half-maximal effect.

Chain of Tumor susceptibility gene 101 protein (Homo sapiens) (Q99816 whole entry, looked up): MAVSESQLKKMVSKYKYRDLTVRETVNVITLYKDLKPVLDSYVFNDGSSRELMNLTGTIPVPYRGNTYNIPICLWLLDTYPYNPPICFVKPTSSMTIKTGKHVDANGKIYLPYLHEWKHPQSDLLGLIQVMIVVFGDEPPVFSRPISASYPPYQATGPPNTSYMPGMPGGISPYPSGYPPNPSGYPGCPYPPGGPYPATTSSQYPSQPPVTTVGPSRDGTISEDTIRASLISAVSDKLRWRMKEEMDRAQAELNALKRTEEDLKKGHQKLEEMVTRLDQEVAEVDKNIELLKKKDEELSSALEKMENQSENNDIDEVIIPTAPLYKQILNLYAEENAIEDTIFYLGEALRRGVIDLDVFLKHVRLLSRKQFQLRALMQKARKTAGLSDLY

Row | SMILES | Potency
1 | COc1ccc(-c2nc3sc(CCNS(=O)(=O)c4ccc(F)c(C)c4)c(C)n3n2)cc1 | inactive
2 | CN1CCN(c2oc(-c3ccc(COc4ccc(Cl)cc4)o3)nc2C#N)CC1 | inactive
3 | O=C(CN1C(=O)COc2ccc(S(=O)(=O)N3CCCCCC3)cc21)N1CCN(c2cccc(C(F)(F)F)c2)CC1 | inactive
4 | COc1ccc(OCc2ccc(-c3nc(C#N)c(N4CCN(c5ccccc5)CC4)o3)o2)cc1 | inactive
5 | Cc1cccc(-c2nc(SCC(=O)Nc3cc(C)on3)c3c(=O)n(C)c(=O)n(C)c3n2)c1 | inactive
6 | Cc1ccc(OCCSc2nc(-c3cccs3)nc3cc(=O)[nH]n23)cc1Cl | inactive
7 | COc1ccc(CCN2C(=O)c3oc4cc(C)cc(C)c4c(=O)c3C2c2ccccc2F)cc1OC (centres undefined) | inactive
8 | Cc1cc(C)c(NC(=O)CN2C(=O)c3cccnc3Oc3ccc(Cl)cc32)c(C)c1 | inactive
9 | CCOc1ccc(NC(=O)Cn2c(=O)n(CCCC(=O)NCc3ccc4c(c3)OCO4)c(=O)c3ccccc32)cc1 | inactive
10 | COc1ccccc1N1CCN(C(=O)C2CCN(S(=O)(=O)c3c(C)noc3/C=C/c3ccc(C)cc3)CC2)CC1 | inactive
11 | CCc1ccc(CNC(=O)c2ccc(CS(=O)c3ccc(Br)cc3)o2)cc1 (centres undefined) | inactive
12 | COc1ccccc1Nc1nc(N)nc(N)c1S(=O)(=O)c1ccccc1 | inactive
13 | COC(=O)CN1C(=O)CSc2ccc(S(=O)(=O)Nc3cc(C)ccc3C)cc21 | inactive
14 | COc1cccc(N2CCN(C(=O)CCCCCn3c(=O)[nH]c4ccccc4c3=O)CC2)c1 | inactive
15 | COc1ccc(-n2ccnc(NCCc3ccc(Cl)cc3)c2=O)cc1OC | inactive
16 | COc1cc(CNCCSc2nnnn2C)ccc1OCc1ccc(Cl)cc1Cl | inactive
17 | O=C(Nc1ccc2nc(SCC(=O)N3CCCc4ccccc43)sc2c1)c1ccc(F)cc1 | inactive
18 | CCCCOc1ccc(CN2C(=O)C(=O)c3cc(Br)cc(C)c32)cc1OC | inactive
19 | CCOC(=O)N1CCc2c(sc3c2c(=O)n(-c2ccc(CC)cc2)c(=O)n3C)C1 | inactive
20 | CCOC(=O)c1ccc(NC(=O)C2CCN(S(=O)(=O)c3ccc4c(c3)CCCC(=O)N4)CC2)cc1 | inactive

Row | SMILES | Potency
21 | COc1ccc(S(=O)(=O)c2c(Nc3cccc(Cl)c3)sc(C(=O)c3ccccc3)c2N)cc1 | inactive
22 | CCCN1C(=O)C(O)(CC(=O)c2ccc(CC)cc2)c2cc(Br)ccc21 (centres undefined) | inactive
23 | COc1cccc(C(=O)c2sc3nc(-c4ccccc4)cc(C(F)(F)F)c3c2N)c1 | 28.2 µM (active)
24 | CCC(=O)Nc1ccccc1-c1nc2ccccc2n(CC(=O)Nc2ccc(C)c(C)c2)c1=O | inactive
25 | CSc1ccc(CCNC(=O)c2ccc3c(c2)nc2n3CCOC2)cc1 | inactive
26 | O=C(COc1ccccc1F)Nc1ccc(C(=O)OCc2cc(=O)n3nc(C4CC4)sc3n2)cc1 | inactive
27 | Cc1cc(C)c2oc(C(=O)Nc3c(C(=O)Nc4ccccc4)oc4ccccc34)cc(=O)c2c1 | inactive
28 | Cc1nnc(N2CCC(C(=O)Nc3ccc(F)cc3)CC2)c2nn(-c3ccc(Cl)cc3)c(C)c12 | inactive
29 | CCOC(=O)C(Cc1ccccc1)NC(=O)CCc1c(C)nc2c(c(C)nn2-c2ccc(C)c(C)c2)c1C (centres undefined) | inactive
30 | COc1ccc(CNC(=O)c2cc3c(=O)[nH]c4ccccc4c3s2)cc1 | inactive
31 | COc1cc(CN(C(=O)c2ccccc2Br)c2ccccn2)cc(OC)c1OC | inactive
32 | COc1cccc(C(=O)Nc2ccc(-c3cc(C(F)(F)F)nn3-c3ccccc3)cc2)c1 | inactive
33 | CC1(C)N=C(SCc2ccccc2Cl)c2ccccc2N1 | inactive
34 | CC(=O)Nc1ccc(NC(=O)C2CCCN(S(=O)(=O)c3ccc4c(c3)CCCC(=O)N4)C2)cc1 (centres undefined) | inactive
35 | COc1ccc(Cl)cc1NC(=O)CSc1nc(=O)[nH]c2c1CCCC2 | inactive
36 | Cc1ccc(NC(=O)CSc2nnc3[nH]c(=O)cc(C)n23)cc1Cl | inactive
37 | Cc1ccc(C)c(N2CCN(S(=O)(=O)c3ccc4c(c3)C(C(C)C)C(=O)N4)CC2)c1 (centres undefined) | inactive
38 | O=C(NC1CC(=O)N(c2ccc(Cl)cc2)C1)C1CCCC1 (centres undefined) | inactive
39 | COc1cc(OC)c(NC(=O)c2cnc(N3CCCC3)nc2C)cc1Cl | inactive
40 | Cc1cn(C)c(CC(=O)NCc2ccccc2)c1C(=O)O | inactive

Row | SMILES | Potency
41 | CCc1nn(CC(=O)Nc2cc(C)cc(C)c2)c(=O)c2cc3sccc3n12 | inactive
42 | O=C(c1ccco1)n1nc(-c2ccc(Cl)cc2)nc1NCc1ccccc1 | inactive
43 | CC(=O)N1c2ccc(S(=O)(=O)N3CCCCCC3)cc2CC1C(=O)NCc1ccccc1C (centres undefined) | inactive
44 | COc1ccc(NC(=O)CN2CCCN(Cc3ccccc3)S2(=O)=O)cc1 | inactive
45 | Cn1c(=O)c2c(-c3ccccc3Br)n(Cc3ccccc3)cc2n(C)c1=O | inactive
46 | COc1ccc2c(c1)Cc1sc(NC(=O)c3ccccc3Br)nc1-2 | inactive
47 | O=C(NCCC1=CCCCC1)c1ccc2c(c1)N(Cc1ccccc1F)C(=O)c1ccccc1S2(=O)=O | inactive
48 | Cc1ccc(NC2=C(c3ccc(C(F)(F)F)cc3)C(=O)c3ccccc32)cc1F | inactive
49 | CC(=O)c1ccc(NC(=O)CSc2c(C(C)C)cnc3c2c(=O)n(C)c(=O)n3C)cc1 | inactive
50 | N#Cc1nc(/C=C/c2ccc(F)cc2)oc1NC1CCCCC1 | inactive
51 | O=C(c1cc(-c2ccc(F)cc2)on1)N1CCN(c2ccc(F)cc2)CC1 | inactive
52 | CCOC(=O)C1CCC(CN(Cc2ccc(OC)cc2)S(=O)(=O)c2ccc(F)c(C(=O)Nc3cc(C)ccc3C)c2)CC1 (centres undefined) | inactive
53 | CCCCNC(=O)c1cc(-c2ccc(Cl)c(Cl)c2)on1 | inactive
54 | Cc1ccc(OCC(=O)OCc2cc(=O)n3nc(C4CC4)sc3n2)cc1 | inactive
55 | COc1ccc(Cc2nc3ccc(C(=O)NCc4ccccc4C)cc3o2)cc1 | inactive
56 | COc1ccc(N2C(=O)CS(=O)(=O)C23C(=O)N(Cc2ccc(C)cc2)c2ccccc23)cc1Cl (centres undefined) | inactive
57 | CCOc1cccc(C(=O)Nc2nnc(S(=O)(=O)N(C)c3ccc(C)cc3)s2)c1 | inactive
58 | CCOCCCNC(=O)c1c(NC(=O)Cc2coc3c(C)c(C)ccc23)sc2c1CCC2 | inactive
59 | CCSc1ncc(Cl)c(C(=O)Nc2c(C(=O)c3ccccc3)oc3ccccc23)n1 | inactive
